Each structure is given as a SMILES string. In all, about 320,000 compounds went through this assay and about 2,100 (0.66%) were called active. Inconclusive results (about 53%) are left out. The call rests on the fitted dose curve; in most records, active means well fitted inhibition curve with a large enough effect in the signal ratio, with a control signal flat (not every such curve was filed as active); inconclusive means small, poorly fitted or top-dose-only effect, or effect the other way, or a change in a side signal; inactive means flat fitted curve, though single readings scatter; the % refers to the signal ratio. For the sample, actives were picked, then their nearest neighbours and some compounds at random.

The record followed here is PubChem BioAssay AID2685 (National Center for Advancing Translational Sciences (NCATS), 2010).
Potency means the concentration at half of the fitted maximal effect.

A short description of this assay: qHTS Assay for Lipid Storage Modulators in Drosophila S3 Cells.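 On cell number change: cells counted by Cell Tracker Red CMTPX staining in the red channel.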 On lipid storage change, negative = inhibition: on the % scale 0 is the no-effect control and ±100 the full control effect. Conditions: BODIPY lipid droplet fluorescence, 18-24 h, cells fed with added oleic acid; cell number change: measured here: cell count max response; series mostly up to 46.1 µM; lipid storage change, negative = inhibition: at the top concentration. A digest of the protocol: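 Drosophila S3 cells got compounds at several concentrations plus oleic acid (400 uM solution). Laser-scanning cytometry with 488 nm excitation read lipid droplets at 500-530 nm and cells at 575-640 nm. Percent activity was relative to 20 uM Triacsin C.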
In general terms: In qHTS, concentration-response curves come from the screen itself.
Consider `CCCCNC(=O)/C(C#N)=C/c1cccnc1`, for which the Potency is 20.6 µM (active).

On to `Cc1ccc(NC(=O)c2cccs2)cc1[N+](=O)[O-]`, for which the “lipid storage change, negative = inhibition” value is 6.94% (inactive) and the cell number change worked out at -1.31%.

As for `COc1ccc(CCNS(=O)(=O)c2ccc(Cl)cc2)cc1OC`, the Potency was 1.64 µM (active) and the cell number change stood at -15.3%. Consider `CNNC(=O)C(C)NC(=O)c1ccc(Br)cc1` (stereo not drawn), for which the “lipid storage change, negative = inhibition” value is 11.6% (inactive) and the cell number change is 10.8%.

Turning to `CCOc1ccccc1/C=N/NC(=O)c1nnn(-c2nonc2N)c1CN1CCCC1`, the Potency was 20.6 µM (active) and the cell number change was 16%. In the case of `O=C(C1=C[C@@H](C2CC2)C[C@@H](OCc2ccc(CO)cc2)O1)N1CCOCC1`, the “lipid storage change, negative = inhibition” value is 17.1% (inactive) and the cell number change is -6.29%. For the compound `O=C(O)c1ccc(-n2nnnc2Oc2cccc3cccnc23)cc1`, the Potency is 23.1 µM (active) and the cell number change was -14.4%. As to `COc1ccc(-c2nc(CS(=O)(=O)CC(=O)NCc3cccc(Br)c3)c(C)o2)cc1`, the Potency is 13 µM (active) and the cell number change was 10.1%. Consider `c1cnc(N2CCN(c3ccc4ccccc4n3)CC2)nc1`, for which the Potency was 0.651 µM (active) and the cell number change was 23.8%.

`CC(NC(=O)CC1Nc2ccccc2NC1=O)c1ccccc1` (stereo not drawn): the result was inactive. `COc1ccc(-c2csc(Nc3ccccc3)[n+]2CC(O)c2ccc([N+](=O)[O-])cc2)cc1` (stereo not drawn): the compound was called inactive and the cell number change was -3.41%. As for `Oc1ccc(N=Nc2ccc3ccccc3c2)cc1`, the “lipid storage change, negative = inhibition” value is -12.4% (inactive) and the cell number change was found to be -16.8%. On to `NC(=O)CSc1cn(CCNC(=O)c2cccs2)c2ccccc12`, for which the “lipid storage change, negative = inhibition” value is 11.3% (inactive) and the cell number change was 22.5%. The matching figures for `O=C(CN1C(=O)S/C(=C\c2ccccc2F)C1=O)NC1CCS(=O)(=O)C1` (stereo not drawn): -4.85% (inactive) and -4.18%.

Regarding `Cc1ccccc1CNC(=O)CCC(=O)N1CCOc2ccc(Cl)cc21`, the “lipid storage change, negative = inhibition” value is 6.67% (inactive) and the cell number change was found to be 5.19%.

On to `O=C(N[C@@H](Cc1ccccc1)C(=O)OCc1ccccc1)c1nc[nH]c1C(=O)NC(c1ccccc1)c1ccccc1`, for which the “lipid storage change, negative = inhibition” value was 3.83% (inactive) and the cell number change was determined as 11.4%. On the same counts, the results for `CCOc1ccc(OCCN2CCCCC2)cc1` are -4.06% (inactive) and -0.326%. With `COc1ccc(NC(=O)Cc2ccccc2)cc1`, the “lipid storage change, negative = inhibition” value is 6.27% (inactive) and the cell number change is -1.56%. On to `Cc1cc2ccccn2c1C(C[N+](=O)[O-])c1ccc(N(C)C)cc1` (stereo not drawn), for which the “lipid storage change, negative = inhibition” value was 7.67% (inactive) and the cell number change amounted to 12.9%.

`Cc1cc(C)nc(/N=C(\N)N2CCCCC2)n1`: the “lipid storage change, negative = inhibition” value is -9.41% (inactive) and the cell number change was -8.98%.

Take `O=C(O)CCCCCCCCCC[n+]1ccccc1`: the “lipid storage change, negative = inhibition” value is -6.38% (inactive) and the cell number change is 3.19%. On the same counts, the results for `O=C(CSc1nc(O)cc(=O)n1-c1ccccc1)c1ccc(Br)cc1` are 26.5% [at 9.22 µM] (inactive) and -4.08%. The matching figures for `CN(CC(=O)Nc1ccc(Cl)cc1)CC(=O)Nc1ccc(C(N)=O)cc1`: 0.257% (inactive) and -11%. As for `O=C(CCNC(=O)Cn1ccc2ccccc2c1=O)NCc1ccccn1`, the “lipid storage change, negative = inhibition” value is -0.0668% (inactive) and the cell number change worked out at 1.28%. `O=C(CN1CCC(O)CC1)N1c2ccccc2C=Cc2ccccc21`: the “lipid storage change, negative = inhibition” value was -0.597% (inactive) and the cell number change was 5.26%. On to `CN(C)S(=O)(=O)c1cccc(COC(=O)CCNC(=O)c2ccc([N+](=O)[O-])cc2)c1`, for which the Potency was 2.31 µM (active) and the cell number change is 9.78%.

Turning to `Nc1oc2ccccc2c(=O)c1-c1ccc2c(c1)OCO2`, the compound was classed as inactive and the cell number change came out at 5.77%. As for `CCOC(=O)c1sc(Nc2cccc(C)c2C)nc1C`, the call was inactive.

As to `O=[N+]([O-])/C(=C\Nc1ccc(F)cc1F)S(=O)(=O)c1ccccc1`, the call was inactive. Take `CCOC(=O)c1c(NC(=O)c2ccc(S(=O)(=O)N3CCOCC3)cc2)sc2c1CCN(C(C)C)C2`: the result was inactive and the cell number change was 6.84%.

`O=[N+]([O-])c1ccc(-c2csc(Nc3ccccc3)[n+]2Cc2ccccc2)cc1`: the Potency is 13 µM (active) and the cell number change was -27.2%. With `CN(CC1CCCO1)S(=O)(=O)c1ccc(C(=O)Nc2ccc(F)cc2)cc1` (stereo not drawn), the Potency is 23.1 µM (active) and the cell number change was -21.7%. With `Cc1ccc(N2CCN(/N=C/c3ccccc3)CC2)cc1`, the “lipid storage change, negative = inhibition” value was -18.6% (inactive) and the cell number change turned out to be -1.14%. On the same counts, the results for `CC(=O)Nc1ccc(NC(=O)C(C)OC(=O)CCC(=O)c2ccc(F)cc2)cc1` (stereo not drawn) are 2.38% (inactive) and 8.99%. Turning to `Cc1nn(C(C)C(=O)O)c(C)c1[N+](=O)[O-]` (stereo not drawn), the “lipid storage change, negative = inhibition” value is -18.1% (inactive) and the cell number change was 3.58%. `N#CCCNC(=O)Cn1c(COc2ccc(Cl)cc2)nc2ccccc21`: the “lipid storage change, negative = inhibition” value was 15% (inactive) and the cell number change was 6.47%. On the same counts, the results for `O=C(CSc1ncnc2scc(-c3ccc(F)cc3)c12)c1ccc2c(c1)OCCO2` are 8.68% (inactive) and 7.81%. As to `COc1cccc(NC(=O)COC(=O)CCS(=O)(=O)c2ccc(C)cc2)c1`, the “lipid storage change, negative = inhibition” value was 9.39% (inactive).

`CC(C)(C)NC(=O)NC(=O)COC(=O)C1=COCCO1`: the compound was classed as inactive and the cell number change was found to be -19.1%. For `O=C(CNC(=O)C1CCCCC1)Nc1cc(Cl)cc(Cl)c1`, the “lipid storage change, negative = inhibition” value was -17% (inactive). Consider `COc1ccc(CC(=O)NCC(=O)N/N=C/c2c[nH]c3ccccc23)cc1`, for which the “lipid storage change, negative = inhibition” value was 27.6% (inactive) and the cell number change worked out at 14.2%. Take `CC(=O)Nc1ccc(S(=O)(=O)NCCC(=O)OCc2nc(N)nc(Nc3ccccc3C)n2)cc1`: the “lipid storage change, negative = inhibition” value is 9.3% (inactive) and the cell number change is 3.4%.

Turning to `CC(C)OCCCNc1nc(-c2ccccc2)nc2ccccc12`, the result was inactive and the cell number change was -18%. For `O=C(COC(=O)c1ccccn1)Nc1ccccc1Cl`, the “lipid storage change, negative = inhibition” value was -3.35% (inactive) and the cell number change turned out to be -8.3%.

For `N#Cc1c(-c2ccc3c(c2)OCO3)cc[nH]c1=O`, the “lipid storage change, negative = inhibition” value is 14.1% (inactive) and the cell number change is 17.2%. In the case of `CC(=O)c1cccc(NCC(=O)Nc2cccc(S(=O)(=O)N3CCCCC3)c2)c1`, the “lipid storage change, negative = inhibition” value is 24.6% (inactive) and the cell number change is 13.3%. Consider `O=C(O)c1ccc(OCCn2ccnc2)cc1`, for which the “lipid storage change, negative = inhibition” value was -12.6% (inactive) and the cell number change is 11.3%.
